# Bioassay records as filed in PubChem BioAssay.
# WT yeast gro inh: growth inhibition of WT yeast, mitochondrial fusion screen; mitochondrial fusion phenotypic screen, WT strain; AID 1362; actives 2.1% (n = 190,000); inhibition, % at 10 µM; in the data active = inhibition above about 58%; tested in S. cerevisiae
# L major viab: Leishmania major promastigote growth inhibition | Leishmania major promastigotes, resazurin fluorescence viability | inhibition, % at 10 µM | actives 9% (n = 200,000) | AID 1063; in the data active = inhibition above about 50%;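 also: promastigotes grown with compound for 44 hours at 28 °C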
# Cl transport mod: modulates chloride dependent transport by human KCC2; Q9H2X9; KCC2 cells, thallium flux FluoZin-2 fluorescence; B-score of Tl+ flux slope (higher = more flux/activation; lower = inhibition) at 10 µM; actives 2.2% (n = 190,000); AID 1456;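 active = thallium flux slope and its plate-corrected score both differing from the plate sample mean at a set confidence after two filtering rounds, in either direction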;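 also: slope of fluorescence scaled to starting intensity during 10 to 20 s after thallium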
# Target sequence (Q9H2X9 whole entry, looked up): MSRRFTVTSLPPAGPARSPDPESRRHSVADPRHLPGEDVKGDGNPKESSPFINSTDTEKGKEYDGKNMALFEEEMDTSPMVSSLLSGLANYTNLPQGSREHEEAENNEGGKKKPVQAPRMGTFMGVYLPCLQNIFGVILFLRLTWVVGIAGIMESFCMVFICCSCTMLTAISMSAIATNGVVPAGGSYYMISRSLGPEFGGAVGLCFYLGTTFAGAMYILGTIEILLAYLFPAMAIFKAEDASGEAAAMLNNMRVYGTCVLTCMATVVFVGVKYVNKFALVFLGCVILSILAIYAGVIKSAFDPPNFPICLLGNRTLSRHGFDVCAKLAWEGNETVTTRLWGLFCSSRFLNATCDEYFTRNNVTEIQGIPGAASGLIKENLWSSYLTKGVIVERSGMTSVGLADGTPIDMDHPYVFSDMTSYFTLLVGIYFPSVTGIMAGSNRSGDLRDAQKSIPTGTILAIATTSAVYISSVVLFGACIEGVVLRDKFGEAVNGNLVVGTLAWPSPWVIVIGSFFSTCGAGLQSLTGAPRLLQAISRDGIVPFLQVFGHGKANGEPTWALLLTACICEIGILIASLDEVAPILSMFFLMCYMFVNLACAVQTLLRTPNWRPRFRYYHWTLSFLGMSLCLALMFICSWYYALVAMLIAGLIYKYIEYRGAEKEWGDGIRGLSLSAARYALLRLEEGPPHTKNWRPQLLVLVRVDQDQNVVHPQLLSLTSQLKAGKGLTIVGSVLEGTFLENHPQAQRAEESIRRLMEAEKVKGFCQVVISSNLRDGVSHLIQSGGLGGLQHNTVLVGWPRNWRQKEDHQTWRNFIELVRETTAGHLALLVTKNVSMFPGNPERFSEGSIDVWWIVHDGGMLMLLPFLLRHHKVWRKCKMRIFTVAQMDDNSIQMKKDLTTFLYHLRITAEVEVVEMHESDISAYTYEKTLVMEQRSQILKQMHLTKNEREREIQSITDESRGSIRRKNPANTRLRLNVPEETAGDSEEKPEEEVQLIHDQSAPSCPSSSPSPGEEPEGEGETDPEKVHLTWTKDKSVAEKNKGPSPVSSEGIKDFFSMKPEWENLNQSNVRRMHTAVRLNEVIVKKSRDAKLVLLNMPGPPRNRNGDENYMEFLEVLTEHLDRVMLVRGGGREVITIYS
# ROMK mod: modulators of human ROMK potassium channel. Tet-inducible ROMK, thallium flux fluorescence; actives lie on both sides. AID 1918. actives 2% (n = 130,000). P48048. B-score at 10 µM;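 active = signal ratio slope over the read window, or its plate-corrected B-score, at least 3 SD from the plate mean, either direction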;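 also: B-score of the F/F0 ratio slope over 7 to 12 s after thallium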
# m-calpain inh: inhibitors of pig calpain II. purified calpain II, fluorogenic peptide substrate, 30 min. inhibition, % at 16 µM. actives 0.37% (n = 220,000);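 active = inhibition above about 50%, limit read from the data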
# KCC2 sec1: KCC2 (human) modulation, secondary assay | shares compounds with Cl transport mod | HEK293-KCC2, thallium flux, FluoZin2 fluorescence; hits give high values | normalised thallium flux (F/F0 slope) at 10 µM | actives 15% (n = 3,700) | AID 1713;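 active = thallium flux slope above the same plate's solvent-only control mean plus 3 SD; inconclusive = the two replicate wells disagree; inactive = no significant difference from solvent-only control wells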
# KCC2 bumet counter: thallium flux despite bumetanide block in KCC2 cells, secondary assay 3; normalized thallium flux at 10 µM; actives 49% (n = 3,700); HEK293-KCC2 + bumetanide/ouabain, thallium flux FluoZin2; hits give high values; shares compounds with Cl transport mod;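 active = thallium entry rate above the same plate's blocked-transporter control wells by more than 3 SD; inconclusive = the two repeat wells disagree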;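 also: raw slope of fluorescence over initial fluorescence between 10 and 20 s after thallium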
# KCC2 secondary2: confirmation of human KCC2 transport modulators; shares compounds with Cl transport mod; HEK293-KCC2, thallium flux FluoZin2 fluorescence; actives lie on both sides; F/F0 rise rate, 10–20 s post-thallium; normalized thallium flux at 10 µM; actives 23% (n = 3,700);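 active = thallium flux slope more than 3 SD above or below the plate's solvent-only control mean, mostly below; inconclusive = the two repeat wells disagreed; inactive = no significant shift from solvent-only controls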
# HEK293 Tl flux: parental HEK flux effect, counter-screen; HEK293 parental cells, thallium flux FluoZin2, ouabain; baseline-ratio fluorescence slope, 10–20 s after thallium; shares compounds with Cl transport mod; thallium flux rate (normalised fluorescence) at 10 µM; actives 46% (n = 3,700); AID 1716;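 active = thallium flux rate significantly above the same plate's solvent-only control wells, beyond their mean plus 3 SD; inconclusive = the two replicate wells gave conflicting results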
# KCC2 ouabain: KCC2 (human) modulation, ouabain retest; shares compounds with Cl transport mod; HEK293-KCC2, thallium flux FluoZin2 fluorescence; bidirectional: low = inhibitor, high = activator; raw Tl+ flux slope (below DMSO = inhibition, above = activation) at 10 µM; actives 48% (n = 3,700); AID 1717;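 active = thallium flux slope beyond 3 SD from same-plate DMSO control mean in most replicates, usually higher, sometimes lower; inconclusive = repeat tests gave conflicting results; inactive = no significant difference from controls in most replicates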;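 also: slope of initial-normalized fluorescence between seconds 10 and 20 after thallium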
# HEK counter2: acts in parental HEK cells, second KCC2 counter-screen; shares compounds with Cl transport mod; HEK293 parental, thallium flux FluoZin-2 fluorescence slope; thallium flux slope at 10 µM; actives 33% (n = 3,700); AID 1718;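 active = thallium flux slope above the same plate's solvent-control mean plus 3 SD in both duplicate wells; inconclusive = duplicate wells that disagreed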;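 also: run without ouabain in cells lacking the KCC2 cotransporter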
# A number is an active result; i = inactive; ? = inconclusive; nt = not tested or not shown. Rows were chosen to be rich in hits. Some 12% of all compounds tested hit in one or more screens of this group.
SMILES,WT yeast gro inh,L major viab,Cl transport mod,ROMK mod,m-calpain inh,KCC2 sec1,KCC2 bumet counter,KCC2 secondary2,HEK293 Tl flux,KCC2 ouabain,HEK counter2
Cc1nonc1NC(=O)CSc1ccc(-c2ccccc2)nn1,i,i,-8.02,i,i,i,i,0.0217,i,?,i
Oc1cccc(CCC2CCCCN2Cc2cn[nH]c2-c2ccc3c(c2)OCO3)c1 (configuration not stated),i,i,i,i,i,nt,nt,nt,nt,nt,nt
COc1ccccc1CNC(=O)CN(C)S(=O)(=O)c1cccc2cccnc12,nt,nt,i,i,i,nt,nt,nt,nt,nt,nt
COc1ccc(/C=N/NC(=S)SC)cc1OC,60.8,i,38.1,i,i,?,0.0764,0.0629,0.0535,0.0725,0.0553
CCCC(=O)Nc1ccc(C(=O)/C=C/c2ccc(SC)cc2)cc1,i,i,i,nt,i,nt,nt,nt,nt,nt,nt
Cc1ccc(NC(=S)N=Nc2c(O)[nH]c3ccccc23)cc1,i,91,4.3,i,i,i,0.018,i,0.02,0.032,0.013
CCOC(=O)c1ccc2c(c1)[nH]c(=S)n2CC,i,i,4.03,i,i,i,0.0193,i,0.013,?,0.0158
Cc1nc(SCC(=O)Nc2cc(C(N)=O)cc(C(N)=O)c2)c2c(C)c(C)sc2n1,nt,nt,38,i,i,?,0.042,i,0.052,0.045,0.022
COC(=O)C(NC(C)=O)(Nc1sc2c(c1C(N)=O)CCCC2)C(F)(F)F (configuration not stated),i,i,nt,i,i,i,i,i,i,i,i
Cc1cccc(C(=O)NN2S(=O)(=O)c3ccccc3S2(=O)=O)c1,i,i,i,i,i,nt,nt,nt,nt,nt,nt
COc1ccccc1/C=C/C=N/n1c(-c2ccc(Cl)cc2)n[nH]c1=S,nt,nt,13.1,nt,i,i,0.0226,i,0.0106,0.0308,?
CC(C)C1N(C(N)=S)N=CC1(C)C (configuration not stated),nt,nt,i,nt,i,nt,nt,nt,nt,nt,nt
N#CC1=C(N)C(C#N)(C#N)C(c2cccnc2)C2CN(C(=O)OCc3ccccc3)CC=C12 (configuration not stated),i,i,i,nt,i,nt,nt,nt,nt,nt,nt
CCOc1ccccc1C1CC(c2ccc(Br)cc2)Nc2nc(N)nn21 (configuration not stated),i,i,i,nt,i,nt,nt,nt,nt,nt,nt
S=c1nc(C2CCCCC2)n(-c2ccccc2)[nH]1,i,i,126,nt,i,0.055,0.14,0.048,0.078,0.11,0.031
O=C(COc1ccc(Cl)cc1Cl)NNC(=S)NC(=O)c1ccco1,nt,nt,70,i,i,0.03,0.12,i,?,0.076,0.03
S=c1[nH]nc(CSCc2ccccc2Cl)n1C1CCCCC1,73.6,i,26.7,i,65.2,i,0.0307,?,0.0285,0.0275,0.0198
S=c1nc(-c2csc3c2CCCC3)[nH][nH]1,i,i,4.2,i,i,i,0.0156,i,0.0148,0.0221,0.0172
Cc1cccc(N=Nc2c(C)[nH]n(C(N)=S)c2=O)c1C,72,i,5.8,i,i,i,0.0093,i,0.0098,i,?
CN1CCCN(Cc2ccccc2C(F)(F)F)CC1,i,i,i,i,i,nt,nt,nt,nt,nt,nt
Nc1nc(-c2ccc(F)cc2)cc(C(F)(F)F)n1,i,i,nt,i,i,nt,nt,nt,nt,nt,nt
Cc1noc(C)c1S(=O)(=O)N(C)CC(=O)NCc1ccccc1,i,i,i,nt,i,nt,nt,nt,nt,nt,nt
CCOC(=O)C1=C(c2ccccc2)Nc2ncnn2C1c1ccc(O)cc1 (configuration not stated),nt,nt,nt,nt,i,nt,nt,nt,nt,nt,nt
CC(C)(CN1CCc2ccccc2C1)NS(=O)(=O)c1ccc(Cl)cc1,nt,nt,i,nt,i,nt,nt,nt,nt,nt,nt
CCCCCCCCC(=O)NNC(=O)c1c(O)c2ccccc2n(CCC)c1=O,i,i,6.3,i,i,i,0.012,i,0.015,i,?
SMILES,WT yeast gro inh,L major viab,Cl transport mod,ROMK mod,m-calpain inh,KCC2 sec1,KCC2 bumet counter,KCC2 secondary2,HEK293 Tl flux,KCC2 ouabain,HEK counter2
O=C(NC(=S)Nc1ccccc1)c1ccc(Br)o1,i,i,111,nt,i,0.0461,0.185,0.0616,0.1,0.133,0.0364
Cc1ccc(-n2[nH]c(C)c(C=Nc3ccc(C)cn3)c2=O)cc1,i,i,9.4,nt,i,i,0.0198,i,0.0224,?,0.0135
COCCNC(=O)CSc1ncnc2sc(-c3ccccc3)cc12,i,i,7.5,i,i,i,0.021,i,0.014,0.022,0.017
O=[N+]([O-])c1ccc(CSc2nnc(SCc3ccccc3)s2)cc1,i,i,-5.4,nt,i,i,i,0.024,i,0.014,i
CCOC(=O)c1ccc(CSC(=N)N)o1,nt,nt,i,i,i,nt,nt,nt,nt,nt,nt
Cc1scc(C(=O)N2CCN(c3ccc(Cl)cc3)CC2)c1C,i,i,i,i,i,nt,nt,nt,nt,nt,nt
COc1ccc(CCC(=O)N2CC(C)OC(C)C2)cc1 (configuration not stated),i,i,i,nt,i,nt,nt,nt,nt,nt,nt
Cn1c(=O)c(/C=C/c2ccccc2)nc2ccccc21,i,i,i,nt,i,nt,nt,nt,nt,nt,nt
CC(Oc1ccccc1)C(=O)N=Nc1c(O)[nH]c2ccc(Br)cc12 (configuration not stated),i,i,i,i,i,nt,nt,nt,nt,nt,nt
Cc1nn2c(NCCCn3ccnc3)cc(C(C)C)nc2c1-c1ccccc1,nt,nt,i,nt,i,nt,nt,nt,nt,nt,nt
O=C1C2C3C=CC(CC3)C2C(=O)N1/N=C/c1c(O)ccc2ccccc12 (configuration not stated),i,i,3.3,i,i,i,i,i,i,i,i
CSc1nsc(N/N=C/c2ccc3c(c2)OCO3)c1C#N,i,i,8.22,i,i,i,i,i,i,i,i
CCN1CCN(c2ccc(NC(=O)c3ccc(C#N)cc3F)cc2Cl)CC1,i,i,i,i,i,nt,nt,nt,nt,nt,nt
CCOC(=O)CSc1nnc(Cn2nnc3ccccc32)n1-c1ccc(F)cc1,nt,nt,i,nt,i,nt,nt,nt,nt,nt,nt
O=C(N/N=C\c1ccc(Cl)s1)C1COc2ccccc2O1 (configuration not stated),nt,nt,12,i,i,i,0.011,i,?,?,i
